# Screening results as filed in PubChem.
# Hits are enriched below; roughly 19% of the tested compounds scored in any of these assays.
# IL-1B inflam inh: inhibitors of inflammasome signaling (IL-1 beta secretion); AID 743279; activity change, % at 57.5 µM; 4.7% of 360,000 active; THP-1 LPS/ATP IL-1B secretion, AlphaLISA, 16 h; stronger effect = lower value; in the data active = activity change below about -50%; inconclusive = mostly about -30% to -49%
#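 Secreted IL-1B measured by AlphaLISA bead assay after 16 h compound exposure of THP-1 cells; compounds (final up to 57.5 uM) added 1 h before LPS (250 ng/mL) and ATP (1.25 mM) stimulation; lower signal means less secretion.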
# TDP1 cell CPT: growth inhibition of DT40 Tdp1-/-;hTDP1 cells with camptothecin (screen for TDP1 inhibitors). chicken DT40 Tdp1-/-;hTDP1 cells + 20 nM CPT, ATP luminescence, 48 h. Potency, µM (top dose mostly 46.2 µM), without a hit: top-dose activity change, negative = growth inhibition, usual class: inhibitors. 12% of 420,000 active; also: potency is read from the fitted curve at half-maximal effect; nearly all actives have a fitted effect of over 55% in size
#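 Chicken DT40 Tdp1-/- cells complemented with human TDP1, 400 cells/well, exposed to compounds plus 20 nM camptothecin for at least 48 h at 37 C; viability read as ATP content by CellTiter-Glo luminescence.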
# TDP1 cell noCPT: qHTS for Inhibitors of human tyrosyl-DNA phosphodiesterase 1 (TDP1): qHTS in cells in absence of CPT. DT40 Tdp1-/- hTDP1 cells, no CPT, ATP luminescence, 48 h. 15% of 420,000 active. Potency, µM (top dose mostly 46.2 µM), for the others: at the highest dose activity change, negative = growth inhibition, most hits filed as inhibitors; also: potency is read from the fitted curve at half-maximal effect; nearly all actives have a fitted effect of over 55% in size
#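 Growth of hTDP1-complemented DT40 Tdp1-knockout cells is measured by ATP luminescence after at least 48 hr compound exposure at 37 °C, with DMSO substituting for the 20 nM CPT used in the parallel screen.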
# HT1080NT lethal: kills 2HG-producing HT-1080-NT fibrosarcoma cells; HT-1080-NT fibrosarcoma viability, CellTiter-Glo ATP luminescence, 48 h; Potency, µM (doses to about 46.1 µM), for inactives: top-dose activity, negative = less viability, hits mostly cytotoxic; 1.6% of 360,000 active;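 also: NT is the 2HG producing partner of a matched IDH1 knockdown line; potency is read from the fitted curve at half-maximal effect; 0% = DMSO-treated cells and -100% = media-only wells without cells; nearly all actives have a fitted effect of over 55% in size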
#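 Compounds were tested in concentration-response format on HT-1080-NT cells for 48 hours at 37 degrees C. Cell viability came from CellTiter-Glo luminescence; curves were classified by r2, response magnitude and activity.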
# HT1080 IDH1KD tx: toxicity to HT-1080 IDH1 knockdown cells (counter line) | HT-1080 IDH1 knockdown viability, ATP luminescence, 48 h | AID 686971 | Potency, µM (highest dose often 46.1 µM), for inactives: at the top dose activity, negative = toxicity, actives largely listed as cytotoxic | 2% of 360,000 active;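 also: potency is read from the fitted curve at half-maximal effect; 0% = DMSO wells and -100% = cell-free medium wells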
#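 HT-1080-IDH1KD cells (IDH1 knocked down), 750/well in RPMI with 5% FBS, treated with compound 48 h at 37 degrees C. Viability by CellTiter-Glo luminescence, normalised to DMSO and no-cell wells; concentration-response curves classed.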
# * hit, by the source's call; ? = inconclusive; · = not tested or not shown; [ ] = dose if it differs, or a comment. Unless noted, calls follow the shape of the dose curve; as a rule, active = well fitted curve in the direction sought with a large enough effect; inconclusive = small, poorly fitted or top-dose-only effect, or another doubt; inactive = no such curve, though single readings can be large; an effect the other way counts as inactive or inconclusive. Unless noted, % is scaled to controls: 0 for no effect and ±100 for the full control effect.
SMILES,IL-1B inflam inh,TDP1 cell CPT,TDP1 cell noCPT,HT1080NT lethal,HT1080 IDH1KD tx
CCOc1ccc(Sc2cc(C(=O)NCc3ccccc3Cl)c3ccccc3n2)cc1,·,?,13µM*,·,·
COc1cc(S(=O)(=O)NCc2ccc(F)cc2)ccc1-n1cnnn1,10,-19%,-10%,0%,17%
COc1ccc(NC(=O)Nc2nnc(SCC(=O)Nc3cccc(C)c3C)s2)cc1,·,18µM*,7.3µM*,·,·
CC(C)c1ccc2c(c1)NC(c1ccncc1)=NC(c1cccs1)=N2,·,?,16µM*,·,·
CC[C@@H]1Cc2[nH][nH]c(=O)c2[C@@H](c2ccc(Cl)cc2)O1,10,-22%,-27%,15%,1%
O=C(COc1ccccc1O)NNc1ccccc1,8,21%,5%,2.3µM*,3.3µM*
Cc1ccccc1C(=O)N/N=C/c1ccc(OCC(=O)N2CCCCC2)cc1,7,-28%,?,?,?
CCOC(=O)C1(C)CCN1C(=O)c1ccccc1OC(F)(F)F (stereo not given),0,-17%,-12%,10%,-2%
CC(=O)Oc1[nH]c(=O)c2cccc3c2c1CCC3,-11,?,29µM*,-12%,2%
Cc1cccc(-c2c3c(=O)n(C)c(=O)n(C)c3cn2CCO)c1,5,-16%,-15%,8%,8%
CC(=O)c1ccc(NC(=O)C2CCCN(c3ncnc4c3nc3n4CCCCC3)C2)cc1 (stereo not given),-61*,?,13µM*,2%,8%
Cc1ccc(Cl)cc1Nc1nn2c(=O)c3ccc(C(=O)Nc4ccc(F)cc4)cc3nc2s1,·,3.7µM*,2.3µM*,·,·
O=C(Nc1ccc([N+](=O)[O-])cc1)Nc1ccon1,0,0.41µM*,0.33µM*,1.2µM*,0.73µM*
c1ccc(Cc2nc3ccccc3s2)cc1,6,-10%,-17%,1%,3%
CCCCN(CCCC)CP(=O)(c1ccccc1)c1ccccc1,-8,16µM*,15µM*,?,?
COc1ccc(-n2nc([N+](=O)[O-])c(=NCCc3ccccc3)n2O)cc1,-7,16µM*,?,-2%,0%
O=C(Nc1ccc2oc(-c3ccc4ccccc4c3)nc2c1)c1cccc(Cl)c1Cl,·,8.2µM*,5.2µM*,·,·
CCOc1ccc2[nH]c(C)c(CN3CCCCCC3)c(=O)c2c1,5,0%,-21%,1%,-1%
O=C(Cc1cccs1)Nc1nnc(SCc2ccc(Br)cc2)s1,3,-14%,?,-5%,-6%
O=C(CCCc1ccccc1)NC12CC3CC(CC(C3)C1)C2,-13,-24%,?,0%,-4%
Cc1ccc(C(=O)O)cc1NC(=S)NC(=O)c1ccc([N+](=O)[O-])c(C)c1,50,1%,3%,-7%,-7%
O=C(NCCCN1CCCC1=O)c1ccccc1NS(=O)(=O)c1ccc(Br)cc1,29,-1%,1%,3%,6%
CN(Cc1ccccc1)C(=O)c1cccc(NC(=O)Cc2ccc(NC(=O)C3CCN(C(=O)CCc4ccccc4)CC3)cc2)c1,-3,?,16µM*,-10%,-20%
COc1ccc(C(=O)NCCNC(=O)c2ccccn2)cc1,5,-1%,-8%,25%,-2%
CCCn1nnnc1NCc1ccccc1OCc1cccs1,-3,-25%,-7%,-18%,1%
CC(C(=O)NN)c1ccc([N+](=O)[O-])cc1 (stereo not given),-4,-26%,-15%,-4%,-3%
